Some test systems named below: SR leukemia; RPMI-8226 leukemia; OVCAR-8 ovarian; OVCAR-5 ovarian; SK-OV-3 ovarian; IGROV1 ovarian; OVCAR-3 ovarian; HS 578T breast; NCI/ADR-RES ovarian; T-47D breast; BT-549 breast; MDA-MB-435 melanoma; SW-620 colon; MCF7 breast; HCT-116 colon; HCC-2998 colon; KM12 colon; OVCAR-4 ovarian.
Common to all, as to assay: NCI-60 one-dose screen, 48 h (100 = growth as untreated, 0 = no growth, -100 = all killed)
What all share (details): 10 µM unless noted

The panel holds about 83,000 compounds, 20% with a hit somewhere; the sample as a whole holds those more often.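 The endpoint reported here, percent growth, reads 100 for growth as untreated, 0 for no net growth and -100 for all cells dead.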 A number with no mark means an inactive call. Calls of active or inactive are those of the source. How the source made its calls: active means growth percent below 10; inactive means the rest.

Regarding `Clc1cc2c(nn1)Nc1ccccc1S2`, the growth with SR leukemia was 77.2%; in the assay with RPMI-8226 leukemia, 78.1%; in the assay on OVCAR-8 ovarian it was 96.2%; in the assay with OVCAR-5 ovarian it was 100%; in the assay on SK-OV-3 ovarian, 99%; in the assay on IGROV1 ovarian it was 27.5%. The growth in the assay with OVCAR-3 ovarian was 117%; in the assay with HS 578T breast it was 102%; with NCI/ADR-RES ovarian, 97.5%; in the assay on T-47D breast, 85%; in the assay on BT-549 breast, 103%; with MDA-MB-435 melanoma, 98.1%. The growth was 103% with SW-620 colon; 85.3% in the assay with MCF7 breast; 96.5% with HCT-116 colon; 114% in the assay on HCC-2998 colon; 102% in the assay on KM12 colon.
As for `COc1ccc(CN2CCc3c(Sc4ccccc4)nc(N)nc3C2=O)c(OC)c1`, the growth in the assay on SR leukemia is 43.3%; with RPMI-8226 leukemia, -6.07% (active); in the assay with OVCAR-8 ovarian it was 44.8%; with OVCAR-5 ovarian, 82.3%; in the assay on OVCAR-4 ovarian, 44.3%; in the assay on SK-OV-3 ovarian, 82.2%. The growth in the assay on OVCAR-3 ovarian is 57.1%; in the assay on HS 578T breast it was 74.3%; in the assay on T-47D breast, 33.9%; with BT-549 breast, 23.4%; in the assay with MDA-MB-435 melanoma, 60.6%; in the assay on SW-620 colon, 81.2%. Further, the growth in the assay on MCF7 breast was 43.7%; in the assay with HCT-116 colon, 42.7%; with HCC-2998 colon, 86.2%; in the assay on KM12 colon, 84.9%.
Regarding `N=C(N)c1ccc(-c2ccc(-c3ccc4ccccc4c3)s2)cc1`, the growth is 6.46% (active) with SR leukemia; 60.7% in the assay with RPMI-8226 leukemia; 102% with OVCAR-8 ovarian; 110% in the assay with OVCAR-5 ovarian; 100% in the assay with OVCAR-4 ovarian; 91.3% with IGROV1 ovarian. Moreover, the growth with OVCAR-3 ovarian is 102%; with HS 578T breast it was 104%; in the assay with NCI/ADR-RES ovarian it was 98.8%; in the assay with T-47D breast, 97.6%; in the assay with BT-549 breast it was 96.2%; with MDA-MB-435 melanoma, 36.6%. Further, the growth in the assay with SW-620 colon is 19.3%; with MCF7 breast, 67.9%; in the assay with HCT-116 colon, 78.6%; in the assay with HCC-2998 colon it was 100%; with KM12 colon, 40.7%.
On to `CC1CN(c2oc(-c3ccccc3)nc2C#N)CC(C)O1` (stereo not given), for which the growth in the assay on SR leukemia was 102%; in the assay with RPMI-8226 leukemia, 104%; in the assay on OVCAR-8 ovarian, 102%; in the assay with OVCAR-5 ovarian, 102%; in the assay with OVCAR-4 ovarian, 99.4%; in the assay with IGROV1 ovarian it was 97.7%. For the same compound, the growth in the assay with OVCAR-3 ovarian is 116%; in the assay on HS 578T breast it was 102%; in the assay on T-47D breast, 94.7%; with BT-549 breast, 99.4%; in the assay with MDA-MB-435 melanoma, 103%; with SW-620 colon, 104%. Also, the growth in the assay with MCF7 breast is 77.1%; with HCT-116 colon it was 104%; in the assay with HCC-2998 colon it was 110%; with KM12 colon, 103%.
As to `COc1cc2c(cc1OCCCN1CCN(CCCn3c4ccccc4c4ccccc43)CC1)N=C[C@@H]1CCCN1C2=O`, the growth in the assay on SR leukemia is -34.7% (active); in the assay with RPMI-8226 leukemia, -57.4% (active); in the assay with OVCAR-8 ovarian, -6.46% (active); with OVCAR-5 ovarian, 3.88% (active); in the assay with SK-OV-3 ovarian, -80.5% (active); with IGROV1 ovarian, -64.6% (active). For the same compound, the growth in the assay on OVCAR-3 ovarian was -91.1% (active); with HS 578T breast, -54.5% (active); with NCI/ADR-RES ovarian, 1.66% (active); in the assay on T-47D breast, -31.1% (active); in the assay on BT-549 breast, -84.1% (active); with MDA-MB-435 melanoma, -80.5% (active). Besides, the growth in the assay on SW-620 colon was -83.2% (active); in the assay on MCF7 breast it was -72% (active); in the assay on HCT-116 colon it was -27.8% (active); with HCC-2998 colon, -86.3% (active); with KM12 colon it was -64.7% (active).
As to `CN(C)CCCN(c1nc(C(Cl)(Cl)Cl)ns1)c1nc(C(Cl)(Cl)Cl)ns1`, the growth is 17.1% in the assay with SR leukemia; 9.37% (active) in the assay with RPMI-8226 leukemia; 55.3% with OVCAR-8 ovarian; 66.5% with OVCAR-5 ovarian; 86.6% in the assay on SK-OV-3 ovarian; 36.6% with IGROV1 ovarian. Besides, the growth in the assay on OVCAR-3 ovarian is 31.7%; with HS 578T breast, 46%; with NCI/ADR-RES ovarian it was 48.8%; in the assay on T-47D breast it was 67.7%; in the assay with BT-549 breast, 74%; in the assay with MDA-MB-435 melanoma, 39.5%. Moreover, the growth with SW-620 colon was 35.1%; with MCF7 breast it was -34.3% (active); in the assay on HCT-116 colon, 21.2%; with HCC-2998 colon, -12.9% (active); in the assay on KM12 colon, 18.4%.
Consider `O=C(NS(=O)(=O)c1ccccc1)n1cc(-c2ccncc2)c(-c2ccc(Cl)c(O)c2)n1`, for which the growth in the assay with SR leukemia was 97.2%; in the assay on RPMI-8226 leukemia, 97.4%; in the assay on OVCAR-8 ovarian, 105%; in the assay on OVCAR-5 ovarian it was 116%; with SK-OV-3 ovarian it was 102%; in the assay with IGROV1 ovarian, 96.8%. The growth with OVCAR-3 ovarian was 117%; in the assay with HS 578T breast it was 106%; in the assay with NCI/ADR-RES ovarian, 102%; in the assay on T-47D breast, 107%; in the assay on BT-549 breast, 104%; with MDA-MB-435 melanoma, 67.9%. For the same compound, the growth in the assay with SW-620 colon is 136%; with MCF7 breast it was 109%; in the assay on HCT-116 colon it was 89.1%; with HCC-2998 colon it was 127%; in the assay with KM12 colon, 99.6%.
On to `COc1ccc(C(=O)n2nc(/C=C/c3ccc(O)c(OC)c3)cc2/C=C/c2ccc(O)c(OC)c2)cc1`, for which the growth with SR leukemia is -9.23% (active); in the assay with RPMI-8226 leukemia, -27.3% (active); with OVCAR-8 ovarian, -5.24% (active); with OVCAR-5 ovarian it was -18.8% (active); in the assay on OVCAR-4 ovarian, -7.85% (active); in the assay on IGROV1 ovarian, 12.8%. For the same compound, the growth is 1.05% (active) in the assay on OVCAR-3 ovarian; 0.538% (active) in the assay with HS 578T breast; 26% in the assay with NCI/ADR-RES ovarian; -4.93% (active) in the assay with T-47D breast; -22.5% (active) in the assay with MDA-MB-435 melanoma; 4.16% (active) with SW-620 colon. The growth in the assay on MCF7 breast is -3.07% (active); with HCT-116 colon, -0.661% (active); in the assay with HCC-2998 colon, 16.4%; in the assay with KM12 colon it was 6.33% (active).
`COc1ccc(/C=N\NC(=O)CN2CCN(c3cc4c(cc3F)c(=O)c(C(=O)N/N=C/c3ccc(OC)c(OC)c3)cn4C3CC3)CC2)cc1OC`: the growth is 3.52% (active) with SR leukemia; 4.84% (active) in the assay with RPMI-8226 leukemia; 13.3% in the assay with OVCAR-8 ovarian; 26.4% with OVCAR-5 ovarian; 17.1% in the assay with SK-OV-3 ovarian; 4.1% (active) in the assay on IGROV1 ovarian. Moreover, the growth with OVCAR-3 ovarian was -5.57% (active); in the assay with HS 578T breast it was -4.8% (active); with NCI/ADR-RES ovarian, 100%; in the assay on T-47D breast it was 3.79% (active); with BT-549 breast, -11.1% (active); in the assay with MDA-MB-435 melanoma, -49.7% (active). Further, the growth with SW-620 colon was 4.64% (active); with MCF7 breast, -4.9% (active); in the assay on HCT-116 colon, 13.3%; with HCC-2998 colon, -10.8% (active); in the assay on KM12 colon, 7.04% (active).

The record behind these values is PubChem BioAssay (NCI).
